Measured values reported in PubChem BioAssay (Tox21).
Results filed as inconclusive are left out. Active and inactive are the calls of the source. Calls come from the whole dose curve; as a rule, active = well fitted cell-killing curve with a large enough effect in the repeat runs; inconclusive = weak or mixed curves; inactive = flat fitted curve, though single readings scatter.

Assay: qHTS assay to identify small molecule antagonists of the TGF-beta/Smad signaling pathway - cell viability counter screen (AID 1346824); note: nearly all actives have a fitted effect of over 50% in size
Settings: SBE-bla HEK293T viability, CellTiter-Glo luminescence; series mostly up to 76.8 µM
Excerpt: U.S. Tox21 Program National Center for Advancing Translational Sciences [NCATS] NIH Chemical Genomics Center [NCGC] U.S. Environmental Protection Agency [EPA] National Institutes of Environmental Health Sciences [NIEHS] National Toxicology Program [NTP] U.S. Food and Drug Administration [FDA] Tox21 Assay Overview: Transforming growth factor beta (TGF-beta) superfamily consists of a large number of structurally related dimeric proteins that act as hormones or local mediators in regulating a wide range of biological functions. This superfamily includes TGF-betas themselves, the bone morphogenetic proteins (BMPs) and the activins. These ligands induce oligomerization of serine/threonine receptor kinases and phosphorylate the cytoplasmic signaling molecules of Smad protein family. CellSensor SBE-bla HEK 293T cell line (Life Technologies, Carlsbad, CA), responsive to TGF-beta was used to screen Tox21 10K compound library for identification of agonists/antagonists of the Smad signaling pathway. This cell line contains a beta-lactamase reporter gene under control of the Smad binding element (SBE) stably integrated into HEK 293T cells. Also cytotoxicity of the compounds was tested in parallel by measuring the cell viability using CellTiter-Glo assay system in the same wells.
Tox21 Assay Protocol Summary: SBE-bla HEK 293T cells were dispensed at 4,000/well in 5 uL of assay medium into black wall/clear-bottom 1536-well plates using a Multidrop Combi (ThermoFisher Scientific, Waltham, MA) dispenser. After the assay plates were incubated at 37 C and 5% CO2 for an overnight, 23 nL of compounds dissolved in DMSO, positive controls or DMSO only was transferred to the assay plate by a Pintool station (Kalypsys, San Diego, CA). Compound transfer was followed by the addition of 1 uL of 0.25 ng/mL TGF-beta1 or assay buffer using two separate tips of Flying Reagent Dispenser (FRD, Aurora Discovery, San Diego, CA). The assay plates were incubated at 37 C and 5% CO2 for 5 hr. One uL of LiveBLAzer B/G FRET substrate (Life Technologies) was added using a Flying Reagent Dispenser (FRD, Aurora Discovery, San Diego, CA) and the plates were incubated at room temperature for 2 hr. Fluorescence intensity (405 nm excitation, 460 nm and 530 nm emissions) was measured using an Envision plate reader (PerkinElmer, Shelton, CT). For cytotoxicity read, 4 uL of CellTiter-Glo reagent (Promega Corporation, Madison, WI) was added to each well of the assay plates using FRD. After 30 min incubation at room temperature, the luminescence intensity was measured using ViewLux plate reader (PerkinElmer).

SMILES | outcome
CC(=O)CN(CC(C)=O)N=O | inactive
O=C(O)c1c(Cl)ccc2cc(Cl)cnc12 | inactive
CCC1(c2cccc(O)c2)CCCCN(C)C1 (stereo not given) | inactive
CCC1(c2ccccc2)C(=O)N(COC)C(=O)N(COC)C1=O | inactive
C=CCC1(C(C)CC)C(=O)NC(=O)NC1=O (stereo not given) | inactive
CON(C)C(=O)Nc1ccc(Br)cc1 | inactive
COC(=O)c1ccc(CBr)cc1 | inactive
ClC1=C(Cl)C2(Cl)C(CBr)CC1(Cl)C2(Cl)Cl (stereo not given) | inactive
C#CC(C)(C)O | inactive
Cn1c(N)nc2c3cccnc3ccc21 | inactive
CCCCCCCC(=O)Cl | inactive
O=c1[nH]c2ccccc2o1 | inactive
CC(Cc1ccccc1)NCCCCl (stereo not given) | inactive
Clc1ccc(C(Cl)(Cl)Cl)cn1 | inactive
C=C(Cl)CCl | inactive
CCN(CCO)CCO | inactive
CNC(=O)Oc1ccccc1C(C)C | inactive
CCOC(=O)c1ncn2c1CN(C)C(=O)c1c(I)cccc1-2 | inactive
ClCC1CO1 (stereo not given) | inactive
CCN1CCCC1CNC(=O)C(O)(c1ccccc1)c1ccccc1 (stereo not given) | inactive

SMILES | outcome
NCCOS(=O)(=O)O | inactive
CCCC(C)C1(CC)C(=O)N=C(S)NC1=O (stereo not given) | inactive
CCN(CCO)CCn1c(Cc2ccccc2)nc2c1c(=O)n(C)c(=O)n2C | inactive
CCCCCCCCSC(=O)Oc1cc(Cl)nnc1-c1ccccc1 | inactive
C=CC(=O)OCCN(C)C | inactive
C=CCN1CC[C@]23CCCC[C@H]2[C@H]1Cc1ccc(O)cc13 | inactive
Oc1ccc2c3c1O[C@H]1[C@@H](O)C=C[C@H]4[C@@H](C2)NCC[C@@]341 | inactive
COc1cccc([C@@]2(O)CCCC[C@@H]2CN(C)C)c1 | inactive
C[N+]1(C)CCCCC1 | inactive
CC(C)C(C)(N)C#N (stereo not given) | inactive
CCOC(=O)NC(C)(C)Cc1ccc(Cl)cc1 | inactive
NC(=O)CS(=O)C(c1ccccc1)c1ccccc1 (stereo not given) | inactive
CC1N=C(N)OC1c1ccccc1 (stereo not given) | inactive
C=CCc1cc(OC)c2c(c1)OCO2 | inactive
CCN[C@@H](C)Cc1ccccc1 | inactive
CCN[C@H](C)Cc1cccc(C(F)(F)F)c1 | inactive
COc1cccc(C=O)c1 | inactive
NC(=O)OCCCc1ccccc1 | inactive
NNC(N)=O | inactive
O=C1CC(=O)NC(=O)N1 | inactive
